Source: PubChem BioAssay (NCI)
Compounds without any hit were thinned out: in the full panel of roughly 83,000, 20% have a hit.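 Method: cells in 96-well plates; compound added at one concentration; 48 h incubation; percent growth measured; values under 10 scored active.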 A number with no mark means an inactive call. Active and inactive are the calls of the source.

Each molecule was assayed on MDA-MB-468 breast (assay: NCI-60 one-dose screen, 48 h (100 = growth as untreated, 0 = no growth, -100 = all killed)). Settings: 10 µM unless noted.
In the case of `Cc1cn(-c2cc(C(=O)Nc3cccc(C#Cc4cccc5[nH]nc(N)c45)c3)cc(C(F)(F)F)c2)cn1`, the growth is reported as 69.6%. Work on `COc1cc(-c2csc(NC(=O)c3cc(-n4cnc(C)c4)cc(C(F)(F)F)c3)n2)cc(OC)c1OC` yielded a growth of 78.4%. `CC1=CC(C)(C)Nc2ccc(Cc3ccc4c(c3)C(C)=CC(C)(C)N4)cc21` was tested, and the growth was -12.4% (active). Work on `c1ccc(-c2nn[nH]n2)c(-c2ccc(CN3CCN(c4nsc5ccccc45)CC3)cc2)c1` yielded a growth of 75.8%. `Clc1cc(Cl)c(OCCCCCCN2CCNCC2)c(Cl)c1` was tested, and the growth was -12.2% (active). With `COc1cc(/C=C2\CCCC3=C2N=C2SC(C)=NN2C3c2cc(OC)c(OC)c(OC)c2)cc(OC)c1OC` (centres undefined) the growth was 19.8%. `NC(N)=N/N=C(/c1ccccc1)c1ccccc1F` gave a growth of 29.1%. In the case of `COc1ccc(/C=C/C(=O)c2ccc(-n3cc(CN4CCN(c5cc6c(cc5F)c(=O)c(C(=O)O)cn6C5CC5)CC4)nn3)cc2)cc1OC`, the growth is reported as -7.19% (active). For `CCN1C(=O)N(CC)C2C1NN=c1s/c(=C\c3cccs3)c(=O)n12` (centres undefined), the growth was 15.3%. `O=S(=O)(Nc1cc(Sc2cccc3cccnc23)c(O)c2ccccc12)c1ccc(F)cc1` was tested, and the growth was -46.6% (active). With `Cn1c(/C=C(\C#N)c2ccccc2)nc2c(N3CCOCC3)nc(Cl)nc21` the growth was -47.9% (active). In the case of `C=C(C)[C@H]1CC/C(C)=C/CC[C@]2(C)O[C@H]2CC/C(C=O)=C\C1O` (some centres undefined), the growth is reported as 126%. With `O=C(N/N=C/c1ccc(Cl)s1)c1[nH]c2ccc(Br)cc2c1-c1ccccc1` the growth was 2.96% (active). `CC(C)C/C(=N\NC(=O)c1ccncc1)c1cc(Cl)ccc1O` was tested, and the growth was -1.67% (active). `CC(=O)O[C@@H]1CCN2C(=O)N(C)c3ccccc3[C@@H]2C1` showed a growth of 126%. `Cc1ccc2nc(Cl)c(-c3nc4ccccc4o3)cc2c1` showed a growth of 100%. Work on `CSc1nc2c(c(=O)[nH]1)C(c1ccc(Cl)cc1)C1=C(N2)/C(=C/c2ccc(Cl)cc2)CNC1` (centres undefined) yielded a growth of 48.4%. `Ic1ccccc1I` showed a growth of 98.9%. Work on `CCOC(=O)C1OC2(CCCC2)OC1C(=O)OCC` (centres undefined) yielded a growth of 100%. `Cc1cc2nc(-c3ccccc3)c(-c3ccccc3)nc2cc1C` was tested, and the growth was 106%. In the case of `COC(=O)[C@H](Cc1ccc(O)cc1)NC(=O)[C@@H](OC)[C@@H]1Cc2cc3cc(OC4CC(OC5CC(O)C(O)C(C)O5)C(O)C(C)O4)c(C)c(O)c3c(O)c2C(=O)[C@H]1OC1CC(OC2CC(OC3CC(C)(O)C(O)C(C)O3)C(O)C(C)O2)C(O)C(C)O1` (some centres undefined), the growth is reported as -25.5% (active). With `C[C@]1(CO)C[C@@H](O)C[C@]2(C)[C@@H]1CC[C@@]13C[C@@H]4[C@@H](C[C@H]12)[C@]4(C)C3` the growth was 113%. In the case of `C=C(C)[C@@H]1CC[C@]2(COCCCNCCCN)CC[C@]3(C)[C@H](CC[C@@H]4[C@@]5(C)CC[C@H](OCCCN)C(C)(C)[C@@H]5CC[C@]43C)[C@@H]12`, the growth is reported as -67.8% (active). For `CC1(C)CC[C@]2(C(=O)N3CCNCC3)CC[C@]3(C)C(=CC[C@@H]4[C@@]5(C)CCC(=O)C(C)(C)[C@@H]5CC[C@]43C)[C@@H]2C1`, the growth was 105%. For `COc1ccccc1N1CCN(C2=NN=C(c3cccc(Cl)c3)c3ccccc3C2)CC1`, the growth was -1.01% (active). In the case of `C=C(C)[C@@H]1CC[C@]2(C)[C@H](CC[C@@H]3[C@@H]([C@@](C)(O)CCC=C(C)C)CC[C@]32C)[C@@]1(C)CCC(=O)O`, the growth is reported as 8.85% [100 µM] (active). `COc1ccc(/C=C2\Oc3cc(OCCN4CCCC4)ccc3C2=O)c(OC)c1` showed a growth of 86.5%. For `NC1=NC2(CCCC2)N(c2ccc(S(=O)(=O)Nc3nccs3)cc2)C(N)=N1`, the growth was 90.7%. In the case of `COc1cc(/C=C/C(=O)c2cc(-c3ccc(C(F)(F)F)cc3)ccc2O)cc(OC)c1OC`, the growth is reported as 57.9%. Molecule `O=C(Nc1ccc(OS(=O)(=O)c2ccc(F)cc2)cc1)c1ccc(Cl)cc1` has a growth of 98%. `COc1nccnn1` gave a growth of 82.9%. `COc1cc2nc(Cl)nc(Nc3cccc(C4=Nc5c(N)nc(N)nc5NC(c5ccc(Cl)cc5)C4)c3)c2cc1OC` (centres undefined) showed a growth of 27.5%. `COc1ccc(N/N=C/c2cn(-c3ccc(C(=O)O)cc3)nc2-c2cc3ccccc3oc2=O)cc1` showed a growth of 107%. `Cc1ccn2c(-c3csc(Nc4cccc(O)c4)n3)c(C)nc2c1` was tested, and the growth was -33.1% (active).
